A short description of assay [1]: Nuclear factor erythroid 2-related factor 2/antioxidant responsive element (Nrf2/ARE) small molecule agonists: qHTS cell viability counter screen in human keratinocytes (AID 1919968; active = well fitted curve in the direction sought with a large enough effect in the repeat runs; an effect the other way counts as inactive or inconclusive; note: nearly all actives have a fitted effect of over 55% in size; note: potency is the fitted concentration of half-maximal effect). The conditions noted are these: KeratinoSens HaCaT ARE cells viability, CellTiter-Fluor, 24 h; series mostly up to 92.4 µM. An outline of the steps: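 Cytotoxicity was multiplexed with the Nrf2/ARE luciferase assay in the same wells. Stably transfected HaCaT keratinocytes were treated with test compounds for 23 h at 37 C. Cell viability was then measured by CellTiter-Fluor fluorescence.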
In general terms: qHTS replaces the single test concentration by a dilution series.

Assay [2] deals with KiSS-1 receptor (Homo sapiens) (UniProt Q969F8). As to the kind of experiment: Human kisspeptin (KISS1R) small molecule agonists, calcium flux assay in KISS1R-HEK293 cells (AID 1920064; active = well fitted curve in the direction sought with a large enough effect in the repeat runs; an effect the other way counts as inactive or inconclusive). The note with it: KISS1R-HEK293, calcium flux fluorescence, agonist; series mostly up to 76.8 µM. The method, boiled down: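 Agonist activity is monitored as intracellular calcium rise in engineered HEK293 cells carrying human KISS1R. Cells are dye-loaded for 1 h at 37 C before compound addition, and fluorescence is recorded for 3 min.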

Assay [3] can be described thus: G protein-coupled receptor (GPCR) small molecule agonists, calcium flux assay: HEK293 wild type cell line counter screen (AID 1920065). The note with it: HEK293 WT calcium flux, fluorescence, agonist mode; series mostly up to 57.6 µM. An outline of the steps: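 Seed cells, incubate 18 h (37 C, 5% CO2); add calcium dye, 1 h at 37 C; pin-transfer compounds, ATP control or DMSO; read fluorescence 480/540 nm each second for 3 min.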
Background: A change in cytosolic calcium serves as a functional read-out for many receptors and channels.

The nature of assay [4]: p53 small molecule agonists, cell-based qHTS assay with human liver microsomes (AID 1963577). The note with it: HCT-116 p53RE-bla with human liver microsomes, ratio, 16 h; series mostly up to 66 µM. An outline of the steps: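 Fluorescence of the beta-lactamase reporter in p53RE-bla cells, detected with LiveBLAzer substrate (2 h, room temperature, dark), served as the read-out after 16 h compound exposure at 37 C with human liver microsomes and NADPH, each 0.5 mg/mL final.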

A short description of assay [5]: p53 small molecule agonists, cell-based qHTS assay with rat liver microsomes (AID 1963578). The conditions noted are these: HCT-116 p53RE-bla, beta-lactamase ratio, 16 h; series mostly up to 66 µM. The method, boiled down: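 Cells carrying a p53 response element–beta-lactamase reporter were plated and rested 5 h, then dosed with compound in DMSO plus rat liver microsomes and NADPH, each at 0.5 mg/mL final. After 16 h at 37 C, LiveBLAzer substrate was added for 2 h.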

Assay [6] in a line: p53 small molecule agonists, cell-based qHTS assay with human liver microsomes: qHTS cell viability counter screen (AID 1963579). Note: nearly all actives have a fitted effect of over 45% in size. Note: potency is the fitted concentration of half-maximal effect. The note with it: p53RE-bla HCT-116 viability, ATP luminescence, 16 h, HLM; series mostly up to 66 µM. An outline of the steps: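 Cytotoxicity counter screen: p53RE-bla, 4,000 cells/well; 5 h settle, 37 C/5% CO2; cpd + HLM 0.5 mg/mL + NADPH 0.5 mg/mL (final); 16 h, 37 C; CellTiter-Glo, 30 min RT, luminescence.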

Assay [7] can be described thus: p53 small molecule agonists, cell-based qHTS assay with rat liver microsomes: qHTS cell viability counter screen (AID 1963580). Note: nearly all actives have a fitted effect of over 45% in size. The note with it: p53RE-bla HCT-116 + rat microsomes, ATP viability, 16 h; series mostly up to 66 µM. An outline of the steps: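 Cytotoxicity counter screen: intracellular ATP measured by CellTiter-Glo luminescence in the same wells as the beta-lactamase reporter read, on HCT-116 p53RE-bla cells exposed 16 h at 37 C to compounds with rat liver microsomes and NADPH, each 0.5 mg/mL final.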

Assay [8] concerns the target 5-hydroxytryptamine receptor 2A (Homo sapiens) (UniProt P28223). As to the kind of experiment: 5-hydroxytryptamine receptor 2A (HTR2A) small molecule antagonists, cell-based qHTS assay (AID 1963586). Note: nearly all actives have a fitted effect of over 45% in size. The note with it: HTR2A-CHO cells, DOI-induced calcium flux, fluorescence; series mostly up to 61.5 µM. An outline of the steps:
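CHO cells stably expressing human HTR2A were plated for 18 h at 37 C, then loaded with calcium dye for 1 h. Compounds were preincubated 5 min at room temperature before DOI (4 nM solution) was added. Kinetic fluorescence was read for 3 min.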

Assay [9] has the same target. As to the kind of experiment: 5-hydroxytryptamine receptor 2A (HTR2A) small molecule agonists, cell-based qHTS assay (AID 1963587). Note: nearly all actives have a fitted effect of over 30% in size. The note with it: HTR2A-CHO cells, calcium flux fluorescence, agonist mode; series mostly up to 76.8 µM. An outline of the steps:
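CHO cells stably expressing human HTR2A, plated 18 h, loaded with calcium dye 1 h at 37 C. Agonist mode: compounds added and intracellular calcium fluorescence recorded kinetically for 2 min at 1 sec intervals.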

Assay [10] has as its target Muscarinic acetylcholine receptor M1 (Homo sapiens) (UniProt P11229). The assay can be described thus: Cholinergic receptor muscarinic 1 (CHRM1) small molecule antagonists, cell-based qHTS assay (AID 1963588). Note: nearly all actives have a fitted effect of over 40% in size. The note with it: CHRM1-CHO antagonist mode, calcium flux fluorescence; series mostly up to 61.5 µM. An outline of the steps: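 Compounds were tested at 15 concentrations in three independent runs. Dye-loaded CHRM1-CHO cells were exposed 5 min at room temperature before stimulation by acetylcholine added at 50nM. Intracellular calcium was read kinetically on FDSS for 3 min.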

For assay [11] the target is unchanged. As to the kind of experiment: Cholinergic receptor muscarinic 1 (CHRM1) small molecule agonists, cell-based qHTS assay (AID 1963589). Note: nearly all actives have a fitted effect of over 35% in size. The conditions noted are these: CHRM1-CHO cells, agonist mode, calcium flux fluorescence; series mostly up to 76.8 µM. The method, boiled down: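 Cells were plated and incubated 18 h at 37 C/5% CO2, loaded with calcium dye for 1 h at 37 C, then treated with compounds in DMSO. Fluorescence was recorded kinetically at 1 sec intervals.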

Assay [12] can be described thus: cAMP Responsive Elements (CRE) small molecule antagonists, cell-based qHTS assay (AID 1963591; active = well fitted inhibition curve with a large enough effect in the signal ratio in the repeat runs, not every such curve was filed as active; the % refers to the signal ratio; note: potency is the fitted concentration of half-maximal effect). The note with it: CRE-bla HEK293T, beta-lactamase FRET ratio; series mostly up to 92.4 µM. The method, boiled down:
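Cells (CRE-bla HEK 293T, DMEM with 10% dialyzed FBS and 25 mM HEPES) are seeded and incubated 18 h. Compounds are added with NKH477 agonist at 0.25 uM final for 3 h, then FRET substrate for 2 h.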

Assay [13] has as its target Beta-2 adrenergic receptor (Homo sapiens) (UniProt P07550). The assay can be described thus: Adrenergic beta2 receptor (ADRB2) small molecule antagonists, cell-based qHTS assay (AID 1963592). Note: nearly all actives have a fitted effect of over 50% in size. The conditions noted are these: CHO-ADRB2 cells, isoproterenol-stimulated cAMP HTRF ratio, 0.5 h; series mostly up to 92.4 µM. The method, boiled down:
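Assay format: CHO-ADRB2 cells, 18-20hr seeding at 37C/5% CO2, then compound plus 1nM isoproterenol agonist mix for 0.5hr RT. Homogeneous time-resolved fluorescence cAMP detection after 1hr, expressed as 665/615 nm ratio.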

Assay [14] has as its target D(2) dopamine receptor (Homo sapiens) (UniProt P14416). The assay can be described thus: Dopamine D2 receptor (DRD2) small molecule agonists, cell-based qHTS assay (AID 1963594). Note: nearly all actives have a fitted effect of over 35% in size. The conditions noted are these: HEK293-DRD2 cAMP HTRF, agonist mode, 30 min; series mostly up to 92.4 µM. An outline of the steps:
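HEK293 cells stably expressing human DRD2, pre-treated with PDE inhibitor Ro20-1724 (0.1 mM final) and compound 10 min at room temperature, then stimulated with NKH477 (200nM […]) for 30 min. cAMP read by HTRF (665/620 nm).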

For assay [15] the target is unchanged. The assay can be described thus: Dopamine D2 receptor (DRD2) small molecule antagonists, cell-based qHTS assay (AID 1963595; active = well fitted inhibition curve with a large enough effect in the signal ratio in the repeat runs, with a control signal flat; the % refers to the signal ratio; note: potency is the fitted concentration of half-maximal effect). The conditions noted are these: HEK293-DRD2 cAMP HTRF antagonist mode; series mostly up to 92.4 µM. An outline of the steps:
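DRD2-HEK293; 0.1 mM Ro20-1724; cpd 10 min RT; NKH477 200 nM + quinpirole 12 nM, 30 min RT; HTRF cAMP (cAMP-d2/anti-cAMP cryptate), 665/620 nm ratio after 1 h.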

A short description of assay [16]: p53 small molecule agonists, cell-based qHTS assay: qHTS cell viability counter screen (AID 1963581). Note: nearly all actives have a fitted effect of over 45% in size. The conditions noted are these: p53RE-bla HCT-116 viability, ATP luminescence, 16 h; series mostly up to 66 µM. An outline of the steps:
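Viability was counter-screened in parallel with the p53 agonist reporter by measuring intracellular ATP luminescence in the same HCT-116 p53RE-bla wells after 16 h compound treatment at 37 C.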

A short description of assay [17]: p53 small molecule agonists, cell-based qHTS assay (AID 1963582; active = well fitted activation curve with a large enough effect in the signal ratio in the repeat runs, not every such curve was filed as active; the % refers to the signal ratio). The conditions noted are these: HCT-116 p53RE-bla reporter, beta-lactamase FRET ratio, 16 h; series mostly up to 66 µM. The method, boiled down:
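Cells carrying a p53-responsive bla reporter are treated with test compounds for 16 h at 37 C; beta-lactamase activity is then detected with LiveBLAzer B/G FRET substrate after 2 h at room temperature.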

Assay [18] has as its target Beta-2 adrenergic receptor (Homo sapiens) (UniProt P07550). The assay can be described thus: Adrenergic beta2 receptor (ADRB2) small molecule agonists, cell-based qHTS assay (AID 1963593).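 Note: CHO cells stably overexpressing human ADRB2.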 The conditions noted are these: CHO-ADRB2 cells, cAMP HTRF, 30 min; series mostly up to 92.4 µM. An outline of the steps: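 CHO cells stably over-expressing ADRB2 were plated overnight at 37C, then dosed with compounds plus a stimulation mix containing 100uM IBMX and 25uM Ro-20-1724 for 0.5hr at room temperature. cAMP was measured by HTRF competition, 1hr.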

The nature of assay [19]: cAMP Responsive Elements (CRE) small molecule agonists, cell-based qHTS assay (AID 1963590). The conditions noted are these: CRE-bla HEK293T, beta-lactamase FRET ratio, 3 h; series mostly up to 92.4 µM. An outline of the steps:
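Cells carrying a CRE-driven beta-lactamase reporter (HEK 293T) are seeded, incubated overnight (18 h), and treated with test compounds for 3 h at 37 C; reporter activity is then detected with a FRET substrate after 2 h at room temperature.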

Several values for one entry are separate records, joined by “and”; a condition that tells them apart may be missing. Equal values may be shown once. Records with an inconclusive call do not appear. Some compounds were tested as several samples or in several runs, with calls that do not always agree. Activity calls are given as the source filed them. Unless noted, calls come from the whole dose curve.

Sequence of Muscarinic acetylcholine receptor M1 (Homo sapiens) (P11229 whole entry, looked up): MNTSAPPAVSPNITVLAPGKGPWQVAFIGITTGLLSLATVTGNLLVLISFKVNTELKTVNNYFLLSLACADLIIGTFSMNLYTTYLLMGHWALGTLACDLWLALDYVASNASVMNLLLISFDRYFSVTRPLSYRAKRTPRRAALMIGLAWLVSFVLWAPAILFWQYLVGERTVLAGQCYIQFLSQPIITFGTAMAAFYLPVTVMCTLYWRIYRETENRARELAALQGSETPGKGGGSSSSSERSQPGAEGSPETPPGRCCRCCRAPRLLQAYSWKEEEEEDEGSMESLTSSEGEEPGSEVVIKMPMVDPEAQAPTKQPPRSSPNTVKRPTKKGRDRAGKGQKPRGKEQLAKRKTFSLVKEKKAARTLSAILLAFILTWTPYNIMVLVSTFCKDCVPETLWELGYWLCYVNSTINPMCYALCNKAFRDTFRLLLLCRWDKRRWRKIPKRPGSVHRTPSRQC
Sequence of 5-hydroxytryptamine receptor 2A (Homo sapiens) (P28223 whole entry, looked up): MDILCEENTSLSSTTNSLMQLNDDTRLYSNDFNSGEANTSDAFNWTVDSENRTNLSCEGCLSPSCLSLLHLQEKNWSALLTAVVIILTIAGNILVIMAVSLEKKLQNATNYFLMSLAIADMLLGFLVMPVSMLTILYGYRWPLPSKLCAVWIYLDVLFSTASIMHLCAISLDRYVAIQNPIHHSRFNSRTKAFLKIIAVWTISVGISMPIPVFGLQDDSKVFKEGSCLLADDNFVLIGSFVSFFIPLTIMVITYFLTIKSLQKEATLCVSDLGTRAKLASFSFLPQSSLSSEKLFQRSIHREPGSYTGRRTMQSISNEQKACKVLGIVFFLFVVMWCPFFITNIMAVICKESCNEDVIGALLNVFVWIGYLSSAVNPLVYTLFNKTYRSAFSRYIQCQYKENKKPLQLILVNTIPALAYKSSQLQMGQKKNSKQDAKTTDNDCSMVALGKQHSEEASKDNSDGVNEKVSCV
Sequence of D(2) dopamine receptor (Homo sapiens) (P14416 whole entry, looked up): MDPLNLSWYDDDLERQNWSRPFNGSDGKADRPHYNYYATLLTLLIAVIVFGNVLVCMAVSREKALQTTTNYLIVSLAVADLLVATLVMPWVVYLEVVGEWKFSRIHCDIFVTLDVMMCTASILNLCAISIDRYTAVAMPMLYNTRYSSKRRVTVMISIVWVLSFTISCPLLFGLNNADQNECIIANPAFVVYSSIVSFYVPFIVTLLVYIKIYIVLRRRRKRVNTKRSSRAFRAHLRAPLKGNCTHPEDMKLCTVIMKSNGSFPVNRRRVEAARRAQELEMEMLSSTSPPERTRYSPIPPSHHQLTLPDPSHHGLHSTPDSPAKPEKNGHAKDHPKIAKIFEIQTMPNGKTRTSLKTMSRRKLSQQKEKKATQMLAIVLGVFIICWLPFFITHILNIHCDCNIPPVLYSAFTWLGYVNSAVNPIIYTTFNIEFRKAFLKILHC
Sequence of Beta-2 adrenergic receptor (Homo sapiens) (P07550 whole entry, looked up): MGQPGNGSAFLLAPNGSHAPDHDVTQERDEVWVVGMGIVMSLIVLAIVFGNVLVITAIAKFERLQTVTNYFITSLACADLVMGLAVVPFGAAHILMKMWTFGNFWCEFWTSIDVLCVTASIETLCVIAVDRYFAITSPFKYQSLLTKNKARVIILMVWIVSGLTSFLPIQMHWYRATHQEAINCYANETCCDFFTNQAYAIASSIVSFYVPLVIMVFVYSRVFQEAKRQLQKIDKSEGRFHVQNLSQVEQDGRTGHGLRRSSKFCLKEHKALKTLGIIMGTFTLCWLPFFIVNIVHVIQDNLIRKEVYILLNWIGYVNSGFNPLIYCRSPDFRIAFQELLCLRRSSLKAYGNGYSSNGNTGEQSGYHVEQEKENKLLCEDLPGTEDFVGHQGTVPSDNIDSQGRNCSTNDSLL
Sequence of KiSS-1 receptor (Homo sapiens) (Q969F8 whole entry, looked up): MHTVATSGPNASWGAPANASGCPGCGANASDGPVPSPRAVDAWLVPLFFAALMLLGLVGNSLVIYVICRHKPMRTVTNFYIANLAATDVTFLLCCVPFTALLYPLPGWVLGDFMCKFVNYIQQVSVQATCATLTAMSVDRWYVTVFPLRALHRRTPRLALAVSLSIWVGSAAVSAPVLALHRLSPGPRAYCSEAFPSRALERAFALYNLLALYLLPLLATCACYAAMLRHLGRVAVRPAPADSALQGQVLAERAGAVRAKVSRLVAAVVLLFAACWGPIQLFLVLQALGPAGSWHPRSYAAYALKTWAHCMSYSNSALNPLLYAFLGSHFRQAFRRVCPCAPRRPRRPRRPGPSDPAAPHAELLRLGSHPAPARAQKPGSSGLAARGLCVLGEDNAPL

Turning to `Oc1ccc(C2(c3ccc(O)c(C4CCCCC4)c3)CCCCC2)cc1C1CCCCC1`, the Potency in assay [1] is 12.2 µM (active); in assay [6], 20.4 µM (active); in assay [12], 21.7 µM (active). For the same compound, the Potency entry in [2], in assay [3], in assay [4], in [5], in assay [7] and in assay [8] was “inactive” throughout. The Potency entry in assay [9], in assay [10], in assay [11], in assay [13], in assay [14] and in assay [15] was “inactive” throughout.

As to `CCOC(=O)C(C)Oc1ccc(Oc2nc3ccc(Cl)cc3o2)cc1` (stereo not given), the Potency entry in [1], in [2], in [3], in assay [4], in [5] and in [6] was “inactive” each time. In addition, the Potency entry in [7], in assay [16], in assay [17], in assay [8], in assay [9] and in assay [11] was “inactive” each time. The Potency entry in [13], in assay [18], in assay [14] and in [15] was “inactive” throughout.

Regarding `Clc1cccc(Cl)n1`, the Potency entry in [1], in assay [2], in assay [3], in [4], in assay [5] and in assay [6] was “inactive” in each case. In addition, the Potency entry in assay [7], in assay [16], in assay [9], in assay [10], in assay [11] and in assay [19] was “inactive” throughout. The Potency result in [12], in assay [13], in [18], in assay [14] and in assay [15] was “inactive” throughout.

On to `CN(C)CCCN1c2ccccc2CCc2ccc(Cl)cc21`, for which the Potency is 61.1 µM (active) in assay [1]; 40.8 µM (active) and inactive in [6]; 61.1 µM (active) and 18.8 µM (active) in assay [15]. In addition, the Potency entry in [2], in assay [3], in [4], in assay [7], in assay [12] and in assay [18] was “inactive” throughout. The Potency result in [14] is “inactive”.

With `CC(=O)N1CCN(c2ccc(OC[C@H]3CO[C@](Cn4ccnc4)(c4ccc(Cl)cc4Cl)O3)cc2)CC1`, the Potency in assay [1] was 54.5 µM (active). Moreover, the Potency entry in [2], in [3], in [13] and in [14] was “inactive” throughout.

Regarding `CCCC/C=C/CCCCO`, the Potency entry in assay [1], in assay [2], in [3], in assay [4], in assay [5] and in assay [6] was “inactive” throughout. Also, the Potency result in assay [7], in [17], in assay [8], in [9], in assay [10] and in [19] was “inactive” in each case. Besides, the Potency entry in assay [12], in assay [13], in assay [18], in assay [14] and in [15] was “inactive” throughout.

The record behind these values is PubChem BioAssay (Tox21).
